Assay outcomes as filed in PubChem.
Rows were chosen to be rich in hits. Some 5.5% of all compounds tested hit in one or more screens of this group.
RORgamma inh – qHTS for inhibitors of ROR gamma transcriptional activity | Drosophila S2 Gal4-RORgamma UAS-luciferase reporter, 20 h | Potency, µM (top dose mostly 53.6 µM), for the others: at the top dose activity change, negative = inhibition, hits mostly inhibitors | 310,000 compounds, 5.4% hits | AID 2551, 2010; also: % is scaled to controls: 0 for no effect and ±100 for the full control effect; nearly all actives have a fitted effect of over 60% in size
Target sequence (P51450 whole entry, looked up, the tested form may be a part): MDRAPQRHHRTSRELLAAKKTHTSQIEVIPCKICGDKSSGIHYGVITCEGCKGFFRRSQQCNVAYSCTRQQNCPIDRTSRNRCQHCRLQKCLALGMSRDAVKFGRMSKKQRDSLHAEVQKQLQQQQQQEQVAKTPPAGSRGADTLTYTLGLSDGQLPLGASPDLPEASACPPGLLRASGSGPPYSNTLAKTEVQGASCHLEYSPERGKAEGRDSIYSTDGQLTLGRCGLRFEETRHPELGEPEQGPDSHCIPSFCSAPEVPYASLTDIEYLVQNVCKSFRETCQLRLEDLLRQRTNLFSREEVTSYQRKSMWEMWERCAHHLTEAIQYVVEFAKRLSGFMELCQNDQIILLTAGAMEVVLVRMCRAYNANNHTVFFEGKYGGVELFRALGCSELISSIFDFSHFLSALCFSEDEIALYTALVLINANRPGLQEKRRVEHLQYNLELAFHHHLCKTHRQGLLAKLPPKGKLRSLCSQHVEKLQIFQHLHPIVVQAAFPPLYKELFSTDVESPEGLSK
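Read-out: Photinus luciferase luminescence; inhibitors lower reporter signal. Insect Schneider cells with Gal4-ROR gamma fusion under metallothionein promoter, UAS reporter; 700 uM final copper sulfate induction, 20 hr, ambient temperature.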
Gal4-VP16 FLuc – VP16 counterscreen qHTS for inhibitors of ROR gamma transcriptional activity | Drosophila S2 Gal4-VP16 UAS-luciferase, luminescence, 20 h | Potency, µM (doses to about 53.6 µM), inactives show at the top dose activity, negative = inhibition, hits mostly inhibitors | 310,000 compounds, 3.5% hits;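 also: Gal4-VP16 expression switched on by copper sulfate through the metallothionein promoter; % is scaled to controls: 0 for no effect and ±100 for the full control effect; nearly all actives have a fitted effect of over 50% in size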
uPA surface inh – qHTS for Inhibitors of Cell Surface uPA Generation; AID 540303, 2011; Potency, µM (top dose mostly 38.3 µM), without a hit: at the top dose activity change, negative = inhibition, hits mostly inhibitors; cell surface uPA generation assay, qHTS; 330,000 compounds, 0.31% hits; active = well fitted inhibition curve with a large enough effect; inconclusive = small, poorly fitted or top-dose-only effect; inactive = no such curve, though single readings can be large or run the other way; tested in mouse RAW 264.7 cells; also: % is scaled to controls: 0 for no effect and ±100 for the full control effect; nearly all actives have a fitted effect of over 55% in size
Mito fusion act – qHTS Assay for Small Molecule Inhibitors of Mitochondrial Division or Activators of Mitochondrial Fusion; S. cerevisiae fusion-defective mutant growth rescue, CellTiterGlo 48 h; Potency, µM (doses to about 46.1 µM), inactives show at the top dose growth rescue (activation), actives largely listed as activators; 320,000 compounds, 0.23% hits; AID 485298, 2010; also: % of control where 0% means no effect; nearly all actives have a fitted effect of over 45% in size
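Yeast fusion mutant, YPEG (non-fermentable carbon), compound, 48 h at 37C non-permissive; CellTiterGlo added, 10 min RT, luminescence read. Rescued growth = division inhibition.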
BCR signal inh – qHTS Assay to Find Inhibitors of Chronic Active B-Cell Receptor Signaling; Potency, µM (doses to about 46.1 µM), for the others: top-dose activity change, negative = inhibition, most hits filed as inhibitors; 340,000 compounds, 0.05% hits; ABC-DLBCL IkBa-CBG/CBR reporter, luminescence ratio, 4 h; active = well fitted inhibition curve with a large enough effect in the signal ratio, with a control signal flat, not every such curve was filed as active; inconclusive = small, poorly fitted or top-dose-only effect, or effect the other way, or a change in a side signal; the % refers to the signal ratio;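 also: plate controls were basal doxycycline-induced cells for no effect and cells given 10 µM MG132 for full effect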
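Concentration-response series (up to 46 uM) were applied to TMD8 dual-reporter cells for 4 h at 37C with doxycycline. Green/red ratio, after filter-overlap correction, defined %Activity; red signal alone was normalised to basal cells and zero luminescence.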
a7 integrin act – qHTS for Activators of Integrin-Mediated Alleviation for Muscular Dystrophy. alpha7betagal myoblasts, beta-gal FDG fluorescence, 48 h. Potency, µM (top dose mostly 38.3 µM), without a hit: at the highest dose activation, most hits filed as activators. 350,000 compounds, 0.064% hits;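 also: 100% = response of the positive control SU9516; nearly all actives have a fitted effect of over 60% in size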
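alpha7betagal+/- myoblasts (passage 13, 250/well) treated 48 h at 37C with compounds at 1:260 dilution of DMSO stock. Lysed, then beta-galactosidase activity read as FDG fluorescence (ex 480/em 540) after 30 min, with pre-read for autofluorescence.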
The depositor's hits bear a star; [ ] = dose if it differs, or a comment. Unless noted, calls follow the shape of the dose curve; as a rule, active = well fitted curve in the direction sought with a large enough effect; inconclusive = small, poorly fitted or top-dose-only effect, or another doubt; inactive = no such curve, though single readings can be large; an effect the other way counts as inactive or inconclusive. Potency is read from the fitted curve at half-maximal effect.

Screening O=c1[nH]c2cc(Cl)c(Br)cc2o1 returned uPA surface inh -2% and a7 integrin act -11%.
`O=C(COc1ccc(Br)cc1)N1CCNC1=O` gave RORgamma inh 25%, Gal4-VP16 FLuc -4%, uPA surface inh 7%, Mito fusion act 4%, BCR signal inh 0% and a7 integrin act 16%.
COc1cccc(/C=N/NC(=O)CNC(=O)c2ccc3c(c2)OCCO3)c1O was read as RORgamma inh 0.63µM*, Gal4-VP16 FLuc 4.5µM*, uPA surface inh -10%, Mito fusion act -9%, BCR signal inh 1% and a7 integrin act -26%.
Screening Cc1ccc(C(=O)Nc2ccc3c(c2)OCCO3)c(Cl)c1 returned RORgamma inh 7.9µM*, Gal4-VP16 FLuc 5µM*, uPA surface inh inconclusive, Mito fusion act -4%, BCR signal inh -3% and a7 integrin act -9%.
Screening Nc1ccc(-c2nc3ccc(C(=O)O)cc3s2)cc1 returned RORgamma inh 0.56µM*, Gal4-VP16 FLuc 0.63µM*, uPA surface inh -5%, Mito fusion act 0%, BCR signal inh inconclusive and a7 integrin act -4%.
For Cc1cccc(NC(=S)NNc2ncc(C(F)(F)F)cc2Cl)c1 the results were RORgamma inh 16µM*, Gal4-VP16 FLuc 13µM*, uPA surface inh -4%, Mito fusion act -2%, BCR signal inh 1% and a7 integrin act 2%.
`COc1ccc(C2=NCN(c3ccc(C)cc3)C(=S)N2)cc1` gave RORgamma inh -43%, Gal4-VP16 FLuc 2.8µM*, uPA surface inh 5%, Mito fusion act -1%, BCR signal inh 3% and a7 integrin act 12%.
`O=C(CSc1nnc(NC(=O)NC2CCCCC2)s1)Nc1ccccc1F` gave BCR signal inh 15%.
Screening O=C(Nc1ccc(NC(=O)c2ccco2)nc1)c1cccc(F)c1 returned RORgamma inh -7%, Gal4-VP16 FLuc -10%, uPA surface inh -6%, Mito fusion act -2%, BCR signal inh -1% and a7 integrin act 4%.
Cc1c(-c2nc(N)nc(Nc3ccccc3)n2)oc2ccccc12 was read as RORgamma inh 5%, Gal4-VP16 FLuc -29%, uPA surface inh 0%, Mito fusion act 14µM*, BCR signal inh inconclusive and a7 integrin act -4%.
C=CCn1c(C(C)NC(=O)c2ccccc2)n[nH]c1=S (stereo not given) was read as RORgamma inh inconclusive, Gal4-VP16 FLuc 2%, uPA surface inh 15%, Mito fusion act -1%, BCR signal inh -8% and a7 integrin act 20%.
Screening COc1cc(OC)c(NC(=S)Nc2cccc(C(C)=O)c2)cc1Cl returned RORgamma inh inconclusive, Gal4-VP16 FLuc 0%, uPA surface inh 5%, Mito fusion act -9%, BCR signal inh -16% and a7 integrin act 5%.
Screening O=C(N/N=C/C=C\c1cccc([N+](=O)[O-])c1)c1cccnc1 returned RORgamma inh 6.3µM*, Gal4-VP16 FLuc inconclusive, uPA surface inh 3%, Mito fusion act -3%, BCR signal inh -16% and a7 integrin act -27%.
For Cc1noc(C)c1-c1ccc2ncnc(NCc3ccc4c(c3)OCO4)c2c1 the results were RORgamma inh -2% and Gal4-VP16 FLuc -4%.
Screening O=[N+]([O-])c1c(NCCCO)cc(Sc2ccc(Cl)cc2)c2nonc12 returned RORgamma inh 5µM*, Gal4-VP16 FLuc 5µM*, uPA surface inh inconclusive, Mito fusion act 15%, BCR signal inh inconclusive and a7 integrin act -59%.
